Measured values reported in PubChem BioAssay (NCI).
The panel holds about 83,000 compounds, 20% with a hit somewhere; the sample as a whole holds those more often.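 Testing used 96-well plates and a 48-hour single-concentration exposure. Example: -40 means 40% of the starting cells died.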 Unmarked numbers belong to inactive results. Activity calls are given as the source filed them. How the source made its calls: active means growth percent below 10; inactive means the rest.

Test system: TK-10 renal
Assay: NCI-60 one-dose screen, 48 h (100 = growth as untreated, 0 = no growth, -100 = all killed)
Conditions: 10 µM unless noted

Structure (SMILES)	growth
Nc1cc2ccccc2c(=O)n1NC(=O)c1ccc(I)cc1	115%
CC(=O)Nc1cccc(Nc2nc(N[C@H]3CCCc4ccccc43)c3ccccc3n2)c1	99.1%
CCN(CC)C(=O)N/C(N)=N/c1nc2ccccc2s1	53.7%
O=C(O)c1cccc(-c2ccc(/C=N/NC(=O)c3[nH]c4ccc(Br)cc4c3-c3ccccc3)o2)c1	117%
NS(=O)(=O)c1ccc(-n2cc(-c3cccc(NC(=O)c4cc(C(F)(F)F)cc(C(F)(F)F)c4)c3)nn2)cc1	72.9%
C[C@H](Nc1nc(NCCc2ccccc2)nc2ccccc12)c1ccccc1	-93.6% (active)
C(=C\c1cc(/C=C/c2ccccc2)c2ccccc2n1)/c1ccccc1	106%
C=C1CC[C@@H]2[C@]3(C)COC(c4cn(-c5ccccc5)nc4-c4ccccc4)O[C@@H]3CC[C@@]2(C)[C@@H]1C/C=C1/C(=O)OC[C@H]1O (stereo partly drawn)	-57.3% (active)
N#Cc1c(-c2cccc3ccccc23)cc(-c2cccc(OCC(=O)O)c2)[nH]c1=O	104%
O=C(/C=C/c1cccc(OCc2ccc(F)cc2)c1)c1nc2ccccc2[nH]1	79%
CCOC(=O)C1=C(N)N(c2ccccc2)C2=C(C(=O)CC(C)(C)C2)C1c1cccc(Cl)c1Cl (stereo not drawn)	95.2%
CC(C)c1ccc2c(N)c(C(=O)Nc3ccc(C(F)(F)F)cn3)sc2n1	76.5%
COc1ccc2cc([C@H](C)C(=O)N/N=C/c3ccc(Br)cc3)ccc2c1	101%
CC(=O)Oc1ccccc1C(=O)[Se]CC(=O)Nc1cccc(C(F)(F)F)c1	-83.8% (active)
COc1ccc(NC(=O)c2sc3nc(C(C)C)ccc3c2N)cc1	93.1%
CC1=C(C(=O)OCc2ccccc2)C(c2c(O)cc(O)cc2O)n2c(nc3ccccc32)N1 (stereo not drawn)	87.9%
N#Cc1ccc(/C=N/NC(=O)c2[nH]c3ccc(Br)cc3c2-c2ccccc2)o1	27.8%
CC1=C(C(=O)OC(C)C)C(c2cccc(O)c2)NC(=S)N1 (stereo not drawn)	104%
COc1cc(-c2ccc(/C=N/NC(=O)c3[nH]c4ccc(Br)cc4c3-c3ccccc3)s2)cc(OC)c1OC	106%

Structure (SMILES)	growth
COc1cc(/C=C/C(=O)c2nnn(-c3ccc(Cl)cc3)c2C)cc(OC)c1OC	86.7%
CC1=C(C(=O)OCc2ccccc2)C(c2ccc(-n3cncn3)cc2)n2c(nc3ccccc32)N1 (stereo not drawn)	89.7%
COc1cc(-c2cc(-c3cccc(OCC(=O)O)c3)[nH]c(=O)c2C#N)cc(OC)c1OC	102%
CSc1ccc(C(=O)Nc2ccc3nn(/C(C#N)=C/c4ccccn4)nc3c2)cc1	-96.7% (active)
CSc1ccc(NC(=O)c2ccc3nn(/C(C#N)=C/c4ccccn4)nc3c2)cc1	-94.7% (active)
CC1CCCCN1CCCNC(=O)N/C(N)=N/c1nc2ccccc2s1 (stereo not drawn)	70.1%
O=C(O)c1ccc(-c2ccc(/C=N/NC(=O)c3[nH]c4ccc(Br)cc4c3-c3ccccc3)s2)cc1	22.8%
CSc1ccccc1NC(=O)c1ccc2nnn(/C(C#N)=C/c3ccccn3)c2c1	-98.6% (active)
Clc1cccc(Cl)c1/C=C/c1cc(/C=C/c2ccc(Br)cc2)c2ccccc2n1	126%
C=C1CC[C@@H]2[C@]3(C)COC(c4cn[nH]c4-c4ccc(OC)cc4)O[C@@H]3CC[C@@]2(C)[C@@H]1C/C=C1/C(=O)OCC1O (stereo partly drawn)	5.62% (active)
CSc1ccc(C(=O)Nc2ccc3nnn(/C(C#N)=C/c4ccccn4)c3c2)cc1	-74% (active)
CC(=O)Nc1cccc(Nc2nccc(N[C@@H](C)c3ccccc3)n2)c1	29.1%
O=C(N/N=C/c1ccc(-c2ccc(O)cc2)s1)c1[nH]c2ccc(Br)cc2c1-c1ccccc1	22.2%
COc1cc(CNC(=O)/C=C/c2ccc3c(c2)OCO3)ccc1OCc1cn(-c2cccc(C(F)(F)F)c2)nn1	19.9%
O=C(O)c1ccc(-c2ccc(/C=N/NC(=O)c3[nH]c4ccc(Br)cc4c3-c3ccccc3)o2)cc1	41.2%
CCCCOc1ccc(NC(=O)c2sc3nc(C)ccc3c2N)cc1	-20.1% (active)
Cc1ccc2c(N)c(C(=O)Nc3ccc(-c4ccccc4)cc3)sc2n1	75.3%
COc1ccc2nc(Nc3cccc(NC(=O)c4ccc(CN5CCCN(C)CC5)c(C(F)(F)F)c4)c3)ccc2c1	-81.1% (active)
N#Cc1c(-c2cccnc2)cc(-c2ccc3ccccc3c2)[nH]c1=O	109%
